Screens (PubChem BioAssay)
The list is not random: actives were taken first. Their share in the collection is about 6.3%.
ATXN viability – Viability Counterscreen for Primary qHTS for Inhibitors of ATXN expression; AID 651635, 2014; S2 cells (HEK-293 line with an ATXN2-luciferase reporter) viability, CellTiter-Fluor protease fluorescence, 24 h; 400,000 tested, 0.49% active; Potency, µM (top dose mostly 56.7 µM), most hits filed as cytotoxic; also: nearly all actives have a fitted effect of over 40% in size
ATXN2 expr inh – Primary qHTS for Inhibitors of ATXN expression; HEK-293 ATXN2-luciferase reporter, luminescence, 24 h; Potency, µM (titrated, usually from 57 µM), for inactives: top-dose activity change, negative = inhibition, most hits filed as inhibitors; 360,000 tested, 0.72% active; also: % is scaled to controls: 0 for no effect and ±100 for the full control effect; nearly all actives have a fitted effect of over 55% in size
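qHTS (up to 57 uM final) was run with 24 h compound exposure of reporter cells at 37 °C. Each well was multiplexed: SteadyGlo luminescence measured ATXN2-luciferase expression after a fluorogenic Gly-Phe-AFC viability readout (25 uM final).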
RORgamma inh – qHTS for inhibitors of ROR gamma transcriptional activity | Nuclear receptor ROR-gamma (Mus musculus), P51450 | Drosophila S2 Gal4-RORgamma UAS-luciferase reporter, 20 h | Potency, µM (top dose mostly 53.6 µM), for the others: top-dose activity change, negative = inhibition, usual class: inhibitors | 310,000 tested, 5.4% active; also: % is scaled to controls: 0 for no effect and ±100 for the full control effect; nearly all actives have a fitted effect of over 60% in size
Target sequence (P51450 whole entry, looked up, the tested form may be a part): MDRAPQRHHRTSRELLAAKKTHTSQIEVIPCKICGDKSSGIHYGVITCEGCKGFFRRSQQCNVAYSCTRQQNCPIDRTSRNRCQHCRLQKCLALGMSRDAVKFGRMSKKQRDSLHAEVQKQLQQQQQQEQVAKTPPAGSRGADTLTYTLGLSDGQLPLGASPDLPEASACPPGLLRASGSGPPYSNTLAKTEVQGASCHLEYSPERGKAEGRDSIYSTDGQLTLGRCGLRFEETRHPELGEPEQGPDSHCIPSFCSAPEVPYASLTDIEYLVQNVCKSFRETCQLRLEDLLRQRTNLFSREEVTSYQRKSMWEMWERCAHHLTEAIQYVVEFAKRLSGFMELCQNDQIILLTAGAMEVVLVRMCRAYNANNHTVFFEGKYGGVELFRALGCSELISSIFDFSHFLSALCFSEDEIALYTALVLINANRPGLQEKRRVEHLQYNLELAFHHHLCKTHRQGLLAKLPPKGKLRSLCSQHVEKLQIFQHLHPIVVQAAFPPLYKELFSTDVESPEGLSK
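Stable Schneider cell line, Gal4 DNA-binding domain fused to ROR gamma, UAS-luciferase. Cmpd 1 hr RT → CuSO4 700 uM final → 20 hr RT → luciferase reagent 10 min → luminescence.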
Gal4-VP16 FLuc – VP16 counterscreen qHTS for inhibitors of ROR gamma transcriptional activity; Drosophila S2 Gal4-VP16 UAS-luciferase, luminescence, 20 h; AID 2546, 2010; Potency, µM (titrated, usually from 53.6 µM), for the others: top-dose activity, negative = inhibition, hits mostly inhibitors; 310,000 tested, 3.5% active;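 also: Gal4-VP16 expression switched on by copper sulfate through the metallothionein promoter; % is scaled to controls: 0 for no effect and ±100 for the full control effect; nearly all actives have a fitted effect of over 50% in size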
TGFb inhibitor – qHTS for Inhibitors of TGF-b; Potency, µM (highest dose often 46.1 µM), for inactives: at the highest dose activity, negative = inhibition, hits mostly inhibitors; HepG2 CAGA-GFP TGF-b/SMAD3 reporter, GFP fluorescence, 18 h; TGF-beta stimulated, 500 pg/mL final; AID 588855, 2011; 410,000 tested, 1.2% active; also: % is scaled to controls: 0 for no effect and ±100 for the full control effect; nearly all actives have a fitted effect of over 65% in size
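Inhibition of TGF-beta-driven CAGA-GFP reporter expression in HEPG2 cells is measured by cellular GFP fluorescence after 18 h stimulation with 500 pg/mL recombinant TGF-beta in 1% FBS medium at 37 degrees C.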
HepG2 tox – qHTS for Inhibitors of TGF-b: Cytotox Counterscreen; Potency, µM (doses to about 46.1 µM), for inactives: top-dose activity change, negative = cytotoxicity, most hits filed as cytotoxic; 410,000 tested, 0.76% active; HepG2 CAGA-GFP viability, ATP luminescence, 18 h; AID 588856, 2011
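HepG2 CAGA-GFP cells (1000/well, DMEM with 1% FBS) received compound, then TGF-beta at 500 pg/mL final, and were incubated 18 hours at 37 degrees C. Viability was read by CellTiter-Glo luminescence. Media-only wells were set as complete cell-killing and DMSO as no toxicity.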
* = called active by the depositor; i = inactive; ? = inconclusive; nt = no result shown; ! = not confirmed by another sample; [ ] = dose if it differs, or a comment. Calls follow the shape of the dose curve; as a rule, active = well fitted curve in the direction sought with a large enough effect; inconclusive = small, poorly fitted or top-dose-only effect, or another doubt; inactive = no such curve, though single readings can be large; an effect the other way counts as inactive or inconclusive. Potency is read from the fitted curve at half-maximal effect.

SMILES	ATXN viability	ATXN2 expr inh	RORgamma inh	Gal4-VP16 FLuc	TGFb inhibitor	HepG2 tox
Cc1cc(C)n2c(=O)c3ccc(Cl)cc3nc2c1C#N	nt	-7.9%	13.2%	-10.3%	-0.5%	-29.6%
CCOC(=O)N1CCc2c(sc3c2c(=O)n(-c2ccc(CC)cc2)c(=O)n3Cc2cc(C)ccc2C)C1	nt	nt	nt	nt	-11.3%	0.1%
COc1ccccc1C1CN(Cc2cccnc2)Cc2ccccc2O1 (configuration not stated)	i	nt	nt	nt	nt	nt
C=CCn1c(SCCC)nc2ccccc2c1=O	nt	nt	nt	nt	1.9%	11.5%
O=C(NC1CCCCC1)c1ccc(CNc2nc(=S)[nH]c3ccccc23)cc1	i	-11.0%	12.6µM*	1.7%	8.3%	-12.7%
CCCCC(=O)OCC(=O)[C@H]1[C@H](C)C[C@H]2[C@@H]3C[C@H](F)C4=CC(=O)C=C[C@]4(C)[C@@]3(F)[C@@H](O)C[C@@]21C	i	-14.1%	nt	nt	nt	nt
Cc1ccccc1-n1c2nc(=O)[nH]c(=O)c-2cc2c(Cl)cccc21	?	-1.3%	nt	nt	-15.6%	-29.3%
O=C(N/N=C/C1CC=CCC1)c1cc(Br)ccc1O (configuration not stated)	i	12.8%	?	?	-0.6%	6.2%
O=C(N/N=C\c1ccccn1)c1ccccc1O	i	-54.1%	2µM*	4.47µM*	?	3.16µM*
CC(O)C1C(=O)N2C(C(=O)O)=C(SC3CNC(C(=O)N(C)C)C3)C(C)C12 (configuration not stated)	nt	6.9%	nt	nt	nt	nt
O=C(NNc1nc2ccc(F)cc2s1)c1cccc(F)c1	?	-29.1%[11.3 µM]	3.98µM*	?	12.6µM*	-59.5%
O=C(NNC(=S)NCC1CCCO1)c1cc(Br)ccc1Cl (configuration not stated)	i	2.4%	3.16µM*	20µM*	7.5%	-3.6%
Cc1nn(-c2nc3ccccc3[nH]2)c(=O)c2ccccc12	i	0.398µM*	0.178µM*	0.316µM*	-1.0%	3.16µM*
COc1ccccc1CNC(=O)Nc1nc(C(N)Cc2ccc(Cl)cc2)cs1 (configuration not stated)	31.6µM*	?	nt	nt	?	-97.4%
CNC(=S)N/N=C/c1c(C)cccc1Cl	i	-30.9%	2.24µM*	3.98µM*	-16.9%	16.8%
COc1ccc(C(=O)CC(=O)c2ccc(OC)cc2)cc1	?	42.4%	12.6µM*	17.8µM*	4.5%	-6.3%
Cc1ccc[n+](CC(=O)Nc2c(Cl)cc(Cl)cc2Cl)c1	i	-14.4%	12.6µM*	2.3%	0.2%	-9.6%
CCN1C(=O)c2ccccc2S(=O)(=O)c2ccc(C(=O)NCc3ccc(C)cc3)cc21	i	5.9%	nt	nt	-12.2%	-1.1%
O=c1oc2ccccc2nc1/C=C(\O)c1ccccc1	i	nt	-21.4%	2.9%	-9.7%	-30.2%
NC(Cc1ccc(C(F)(F)F)cc1)c1csc(NC(=O)Nc2ccccc2Oc2ccccc2)n1 (configuration not stated)	nt	-13.9%	nt	nt	11.2µM*	10µM*
CC1=C(C(=O)Nc2ccccc2C)C(c2cccs2)NC(=S)N1 (configuration not stated)	i	5.0%	-10.5%	-1.9%	0.0%	-3.9%
O=C(O)CCC(=O)NNc1nc(-c2ccccc2)c2cc(Cl)ccc2n1	i	-6.7%	0.9%	-12.1%	9.1%	-1.9%
CC(C)(C)c1ccc(C(=O)NC(=S)N2CCCCCC2)cc1	i	-10.7%	0.282µM*	0.501µM*	-2.3%	-2.5%
Cc1nn(-c2ccccc2)c2c1C1(C(=O)N(C)c3ccccc31)C(C#N)=C(N)O2 (configuration not stated)	i	6.7%	11.2µM*	?	0.0%	-3.0%
C/C(=N/NC(=O)c1ccc(C(C)(C)C)cc1)c1cccnc1	i	-0.6%	nt	nt	22.0%	48.6%
SMILES	ATXN viability	ATXN2 expr inh	RORgamma inh	Gal4-VP16 FLuc	TGFb inhibitor	HepG2 tox
CCOc1ccc(NC(=S)NC(=O)c2c(Br)cnn2C)c([N+](=O)[O-])c1	i	-9.4%	?	-0.6%	8.6%	11.9%
CCOCCCNC(=S)NCCCNc1nc2c(C)c(C)ccc2cc1C#N	i	1.0%[11.3 µM]	11.2µM*	?	?	-54.3%
Cc1cccnc1-c1cccc2c1OC(CNC(=O)C(=O)c1ccccc1)C2 (configuration not stated)	i	nt	nt	nt	nt	nt
CCCn1c(-c2ccc(F)cc2)nc2c(NCCN(C)C)nc(C)nc21	nt	nt	-17.0%	5.4%	nt	nt
CCOc1ccccc1C(=O)NN1C(=O)CCC1=O	i	-5.4%	6.31µM*	?	-0.7%	0.8%
CCC(=O)N/C(=N/c1nc(C)cc(C)n1)Nc1ccccc1	i	-10.8%	4.7%	?	-13.8%	5.1%
CC[C@H](CO)Nc1nc(Nc2cccc(Cl)c2)c2ncn(C(C)C)c2n1	15.8µM*	?	?	3.16µM*	20µM*	-49.8%
CCOc1ccc(C(=O)NC(=S)Nc2cccnc2)cc1	i	18.5%	-16.3%	0.2%	-0.7%	-3.2%
O=C(/C=C/c1cn(-c2ccccc2)nc1-c1cccnc1)c1ccco1	?	?	6.31µM*	?	?	-27.9%
O=C(O)c1ccc(-c2cccc([N+](=O)[O-])c2)o1	i	6.9%	25.2%	-6.0%	4.5%	0.9%
COc1ccc(-c2n[nH]c(C)c2-c2cnn(-c3ccccc3)c2)c(O)c1	i	-3.6%	-115.9%	?	12.6µM*	-47.8%
O=C(CCCN1C(=O)/C(=C/c2ccccc2)SC1=S)NCCCn1ccnc1	?	-18.4%	5.01µM*	4.47µM*	-10.9%	4.4%
CC(C)c1ccccc1NC(=S)N1CCN(Cc2ccc3c(c2)OCO3)CC1	i	?	11.2µM*	?	-4.4%	-10.3%
Cc1cc(=O)[nH]c(SCC(=O)Nc2nc(-c3ccccc3)c(-c3ccccc3)o2)n1	i	8.2%	-4.9%	-8.4%	-33.7%	-1.6%
O=C(NCCCN1CCN(c2ccc(F)cc2)CC1)c1ccc2nc(Cc3ccccc3)oc2c1	nt	?	nt	nt	11.2µM*	-42.7%
CC(C)c1ccc(-c2cc(C(=O)NN3CCN(C)CC3)c3ccccc3n2)cc1	i	19.5%	11.2µM*	14.1µM*	-14.1%	-17.1%
CCOc1cccc(CNc2ccc(O)cc2)c1OCc1ccccc1Cl	12.6µM*!	11.2µM*!	-0.8%	-3.6%	12.6µM*	15.8µM*!
Clc1ccc2nc(Nc3ccccc3Cl)nc(-c3ccccc3)c2c1	i	1.7%	nt	nt	22.2%	15.1%
